The sample as a whole holds a higher share of hits than the screen did.
Tg IFNy HTS – T. gondii growth inhibition with IFN-gamma, primary screen, cell-based. Toxoplasma gondii growth in IFN-gamma-treated host cells; stronger effect = lower value. activity change, negative = inhibition, % (concentration not given with the values). actives 3.8% (n = 69,000); in the data active = activity change below about -70%, passing the limit was not always enough;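 also: host cells are HeLa cells infected with Toxoplasma gondii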
* = called active by the depositor; i = inactive.

SMILES	Tg IFNy HTS
Cc1ccc2c(c1)NC1(CCN(S(=O)(=O)c3ccccc3)CC1)c1cccn1-2	15
C[C@@H]1CN([C@@H](C)CO)C(=O)c2cccc(NS(C)(=O)=O)c2O[C@@H]1CN(C)Cc1ccc(-c2ccccc2)cc1	-1
COc1cc(-c2nc(Nc3ccc(C)cc3)c3ccccc3n2)cc(OC)c1OC	-93*
CCc1ccc(S(=O)(=O)N2CCC(c3nc(C(=O)N(C)C)c(C)o3)CC2)cc1	-52
COc1ccc(-c2cc(C)ccc2N2CCOC2=O)c(OC)c1OC	-4
C=CCn1c2c(ccc1=O)CCN(C(=O)C1CCOC1)CC2 (stereo not drawn)	-3
CC(C)(C)C1CCc2nc(-c3cccnc3)nc(Nc3cccc(C(F)(F)F)c3)c2C1 (stereo not drawn)	-73*
Cn1c(=O)c2c(nc(Oc3ccccc3Br)n2C)n(C)c1=O	-75*
CN1CCN(c2ccc(N)cc2C(=O)O)CC1	-5
COc1ccc(OC)c(CN2CCNC(=O)C2Cc2ccc(-c3cccnc3)cc2)c1 (stereo not drawn)	27
CCn1cc(Cn2cc(-c3ccc(OC)cc3OC)nn2)cn1	-42
CN1CCN2CCN(C(=O)c3ccc(NCc4ccncc4)cc3)CC2C1 (stereo not drawn)	26
CN1C/C=C/CCOc2cccc(c2)-c2ccnc(n2)Nc2cccc(c2)C1	-84*
Cc1cc(C)n(CC(C)NCc2c(C)noc2C)n1 (stereo not drawn)	-1
O=c1[nH]cnc2c1sc1nc(-c3ccccc3)cc(-c3ccccc3)c12	-9
COc1ccc(C(=O)Nc2ccc(-c3nc(-c4ccccc4)co3)cc2)cc1OC	8
Cc1ccc(-c2nc(C)c(CCNS(=O)(=O)c3ccc(Br)cc3)s2)cc1	123
CC(Cc1cccnc1)Nc1nccc(-c2cnn(-c3ccccc3F)c2)n1 (stereo not drawn)	-72*
CC(C)(C)NCC(O)COc1ccccc1C(=O)CCc1ccccc1 (stereo not drawn)	-30
COc1cccc(NC(=O)c2nc(Nc3ccccc3)c3ccccc3n2)c1	-76*
CC1=NOC(C(=O)NCc2cnn3ccccc23)C1 (stereo not drawn)	-26
CCOC(=O)c1cccnc1-c1cccc(NC(C)=O)c1	13
CC(=O)[C@@]1(O)CCC2C3CCC4=CC(=O)CC[C@]4(C)C3CC[C@@]21C (stereo partly drawn)	-11
CC(C)C(=O)N1CCC2(CC1)CC(CC(=O)N1CCCC1)c1ccccc12 (stereo not drawn)	-4
CCN1c2ccc(F)cc2C(=O)NC12CCN(C(=O)c1ccc(C)cc1C)CC2	3
SMILES	Tg IFNy HTS
Cc1[nH]c(=O)[nH]c(=O)c1-c1ccc(C(C)N2CCOCC2)cc1 (stereo not drawn)	2
COc1cc2c(cc1OC)C(Cc1ccc(O)cc1)N(C)CC2 (stereo not drawn)	6
CCOc1ccc(N(C(=O)c2ccc(C)cc2)C2(C(=O)NCc3ccccc3)CCN(C(C)=O)CC2)cc1	5
CCn1cc(C(CNC(=O)Nc2ccc(OC)cc2OC)c2cccnc2)c2ccccc21 (stereo not drawn)	i
CCCc1c(-c2ccccc2)nc2[nH]c3ccccc3n2c1=O	171
CO[C@H]1CCN(C(=O)c2cc(C)on2)C[C@@H]1Cc1ccccc1	61
S=C(Nc1ccccc1)Nc1cccc(CCc2ccccn2)c1	28
Cc1cc(CN(C)Cc2nc3ccccc3n2C(C)c2ccccc2)n[nH]1 (stereo not drawn)	-79*
Cc1cccc(N(C)S(=O)(=O)c2csc(C(=O)NCc3cccnc3)c2)c1	-43
Cc1ccc(Nc2ncnc3c2cnn3-c2ccc(Cl)cc2)cc1	22
CSc1ncc(C(=O)N2CCC(COc3ccccn3)CC2)cn1	3
Cc1cc(CNC(=O)c2ccc(-n3cnnc3)cc2Cl)c2[nH]c(C)c(C)c2c1	41
Cc1cccc2cc(CN(Cc3ccccc3)C(=O)Nc3ccc(F)cc3)c(=O)[nH]c12	-104*
COc1ccc(-c2cc3c(=O)n(Cc4nc(-c5ccccc5)oc4C)ccn3n2)cc1OC	-28
O=S(=O)(Cc1noc(-c2ccsc2)n1)c1ccccn1	11
Cc1cc(CNC(=O)c2occc2C)c2[nH]c(C)c(C)c2c1	24
Cc1ccc(C)c(NC(=O)c2ccc3ccc(N4CCN(CC5CC5)CC4)n3c2)c1	1
COc1ccc2c(c1)NC1(CCN(C(=O)Cc3ccc(F)cc3)CC1)c1cccn1-2	-84*
CCc1nc(C)sc1C(=O)N1CCC(Cc2cccc(C(N)=O)c2)C1 (stereo not drawn)	4
O=C(CCc1cc(=O)[nH]o1)N1CC[C@@H](c2ccc3ccccc3c2)[C@H](O)C1	3
COc1ccc2c(c1)CCC1C2CC[C@@]2(C)C1CC[C@@H]2O (stereo partly drawn)	-46
CC(C)Cc1ncc2c(n1)CN(C(=O)c1cc(C(C)C)on1)C2	-13
CCCC(=O)N1CCCN(c2nc(N)c3cc(OC)c(OC)cc3n2)CC1	19

Assay outcomes deposited in PubChem BioAssay by Broad Institute.
